These entries were drawn from the full list.
aSyn UTR act: Activators working through SNCA 5'UTR binding (MLPCN); AID 1814; alpha-synuclein 5'UTR reporter, activators screen; 300,000 tested, 7.1% active; activity score, % (tested at 7.5 µM), hits read low; in the data active = activity score below about -60%
Each line names hits and unclear results; the compound was inactive in the other large screens.

N#C/C(=C\Nc1ccccc1O)c1nc2ccccc2o1	aSyn UTR act -112
COc1ncnc2sc(-c3ccccc3)cc12	aSyn UTR act -168.0
COc1cc(O)cc(O)c1C(=O)/C=C/c1ccccc1	aSyn UTR act -140
COc1cc2c(cc1NC(=O)c1cccnc1)oc1ccccc12	aSyn UTR act -154.8
Cc1ocnc1C(=O)Nc1ccc(Cl)cc1	aSyn UTR act -167
Cc1cnc(NC(=O)c2sc(Nc3ccccc3)nc2N)o1	aSyn UTR act -115
O=[N+]([O-])c1ccc(NCCOc2ccccc2Cl)nc1	aSyn UTR act -74
CC(=O)c1ccc(N/N=C2/CCCNC2=O)cc1	aSyn UTR act -74
COc1ccc(/C=C2\CCC/C(=C\c3ccc(OC)c(OC)c3OC)C2=O)c(OC)c1OC	aSyn UTR act -71
COc1ccc2c(c1)O/C(=C\c1ccccc1C)C2=O	aSyn UTR act -131
CC(=O)Oc1cccc(C(=O)Nc2ccc(NC(=O)c3cccs3)cc2)c1	aSyn UTR act -106
O=C(NCCc1ccccc1)c1c(O)c2ccccc2[nH]c1=O	aSyn UTR act -118.6
CC(C)(C)c1ccc(OCc2ccc(C(=O)Nc3cccnc3)o2)cc1	aSyn UTR act -170
COc1ccc2cc(C(=O)/C=C/c3cc(OC)c(OC)c(OC)c3)ccc2c1	aSyn UTR act -62
O=C(Nc1ccc2nc(-c3cccs3)[nH]c2c1)c1cccs1	aSyn UTR act -223.0
COc1cc(C(=O)Oc2ccccc2/C=N/NC(=O)c2ccc(C)c(Cl)c2)cc(OC)c1OC	none
NC(=S)N=Nc1c(O)n(Cc2ccc(Br)cc2)c2ccccc12	none
O=[N+]([O-])c1nn(-c2ccccc2)n(O)c1=NC1CCN(Cc2ccccc2)CC1	none
C/C(N)=C(/C#N)C(=O)CSc1nnc(-c2ccc(OC(F)F)cc2)o1	aSyn UTR act -204
O=C(Nc1nccs1)c1ccc([N+](=O)[O-])cc1	aSyn UTR act -75
Cc1ccc(N/N=C(\C#N)C(=N)N2CCOCC2)cc1	aSyn UTR act -141
Cc1ccc(/C=N/NC(=O)c2cc(-c3cccnc3)nc3ccccc23)cc1	none
COC(=O)c1cccc(CSc2nc3ccccc3[nH]2)c1	aSyn UTR act -71.7
O=[N+]([O-])c1ccc(-c2ccc(/C=N/c3c(-c4ccco4)nc4ccccn34)o2)cc1	aSyn UTR act -75
c1ccc(Cn2c(-c3ccco3)nc3nc4ccccc4nc32)cc1	aSyn UTR act -215.4
CCOC(=O)c1sc(Nc2ccccc2)nc1C	aSyn UTR act -95.8
O=C(NC(=S)Nc1ccc(F)cc1)C1CCCCC1	aSyn UTR act -63
CCCN1CCC(=O)N([C@H](CSc2ccccc2)CC(C)C)CC1	aSyn UTR act -100
CC(C)c1ccc(C(=O)N(c2ccccn2)C(C)c2ccco2)cc1 (stereo unspecified)	aSyn UTR act -161
Oc1ccc(Cl)cc1-c1cc(-c2ccccc2Cl)[nH]n1	aSyn UTR act -158
N#C/C(=C/c1ccc(N2CCOCC2)o1)C(=O)Nc1ccccc1	aSyn UTR act -152
CC(C)Cc1nnc(NC(=O)c2ccc([N+](=O)[O-])cc2)s1	aSyn UTR act -95
NC(=O)c1cc(-c2csc(-c3cccnc3)n2)ccc1O	aSyn UTR act -102.5
COc1ccc(/C=C/C(=O)c2ccc(O)cc2)cc1	aSyn UTR act -196
COc1ccc(NC(=S)Nc2cc(C)[nH]n2)cc1Cl	aSyn UTR act -125
N#CCC(=O)N/N=C\c1ccccc1OC/C=C/c1ccccc1	aSyn UTR act -166
Cc1ccc(S(=O)(=O)C2(C(=O)Nc3ccc(C(C)C)cc3)CC2)cc1	aSyn UTR act -77.0
COc1cc(SC)ccc1C(=O)Nc1ccc2c(c1)OCO2	aSyn UTR act -69
O=C(COc1ccc2ccccc2c1Br)N1CCCC1	aSyn UTR act -90.5
Oc1ccc(-c2nnc(-c3ccccc3)c(-c3ccccc3)n2)cc1	aSyn UTR act -201
CC(=O)c1ccc(NC(=O)c2ccc3nc(C)sc3c2)cc1	aSyn UTR act -193.4
COc1cc(OC)c(C(=O)O/N=C(\N)c2ccc(C)cc2)cc1OC	aSyn UTR act -66
Cc1cccc(Nc2nnc(SCC3CCCCO3)s2)c1 (stereo unspecified)	aSyn UTR act -183.8
COc1ccc(NC(=O)/C=C/c2ccco2)cn1	aSyn UTR act -237.3
COC(=O)c1ccc(NC(=O)Nc2ccc(F)cc2F)cc1	aSyn UTR act -111
CCCN1CCC(=O)N([C@H](CSc2ccc(C)cc2)CC(C)C)CC1	aSyn UTR act -175
Cn1cccc1/C=C1\CCC/C(=C\c2cccn2C)C1=O	aSyn UTR act -154
Cc1cc(=O)oc2cc(OCC(=O)Nc3ccc(N4CCC(C)CC4)cc3)ccc12	aSyn UTR act -70.1
Cc1nc2ccc(NC(=O)N(C)c3ccccc3)cc2s1	aSyn UTR act -119
O=C(O)c1cc(S(=O)(=O)Nc2ccc3c(c2)OCCO3)c(Cl)cc1Cl	aSyn UTR act -82
O=C(N/N=C/c1ccc[nH]1)c1ccc2c(c1)OCO2	aSyn UTR act -92.9
CCN1C/C(=C/c2ccc(OC)c(O)c2)C(=O)/C(=C/c2ccc(OC)c(O)c2)C1	none
Cc1ccc(CC(=O)O/N=C(\N)c2ccccn2)cc1	aSyn UTR act -89
Cc1ccc(-c2nc(C#N)c(NCC3CCCO3)o2)cc1 (stereo unspecified)	aSyn UTR act -88
O=C(Nc1ccccc1)Nc1ccc2nnsc2c1	aSyn UTR act -144.8
CCN(CC)CCNC(=O)c1ccc2c(=O)n(CCc3ccccc3)c(=O)[nH]c2c1	aSyn UTR act -109
CCOC(=O)c1nn(-c2ccc3c(c2)OCO3)cc1O	aSyn UTR act -144
CC(C)c1ccc(NC(=O)Nc2cnccn2)cc1	aSyn UTR act -212
CCCCCCn1c2c(c(=N)c3c1CCC3)CCC2	none
Cc1ccc(NC(=O)Cc2ccc(F)cc2)cc1	aSyn UTR act -81
Cc1c(C)n(CCc2ccccc2)c2ncnc(NCCO)c12	aSyn UTR act -145.8
Cc1nn2c3c(cnc2c1-c1ccccc1)C(=O)CCC3	aSyn UTR act -89.6
COc1ccccc1C(=O)Nc1nc2ccc(S(C)(=O)=O)cc2s1	aSyn UTR act -118.4
CC(C)NC(=O)N1CCCN(c2nc3ccc(Cl)cc3s2)CC1	aSyn UTR act -62
Cc1cc(C)cc(NC(=O)Nc2ccc(N3CCCCC3)cc2)c1	aSyn UTR act -153
COc1cc(CNc2ccc3[nH]c(=O)[nH]c3c2)ccc1OCc1ccccc1	aSyn UTR act -86.3
Cc1ccccc1NC(=O)C1Cc2ccccc2CN1C(=O)c1ccco1 (stereo unspecified)	aSyn UTR act -132.0
Cc1nc(Nc2ccc3c(c2)OCCO3)c2c(C)c(C)sc2n1	aSyn UTR act -72
CC1(C(=O)OCC(=O)Nc2ccc3ccccc3c2)CC1(Cl)Cl (stereo unspecified)	aSyn UTR act -78.1
COc1ccc(NC(=O)Cn2nnc(-c3ccccc3NC(=O)c3ccco3)n2)cc1	aSyn UTR act -117
CCOC(=O)c1cnn(-c2cc(Oc3ccccc3)ncn2)c1N	aSyn UTR act -101.3
COc1cc(/C=N\n2nnnc2N)ccc1OCc1ccc(F)cc1	aSyn UTR act -65
Cc1cccc2sc(N(CCCN(C)C)C(=O)CCc3ccccc3)nc12	none
Cc1cc(NC(=O)c2ccc3nc(C)sc3c2)no1	aSyn UTR act -122.8
NS(=O)(=O)c1ccc(CCNC(=O)c2ccc3ccccc3n2)cc1	aSyn UTR act -82.9
Fc1ccc(N/N=C/c2cccnc2)c(F)c1	aSyn UTR act -114
CCc1ccc(-n2cc(-c3ccc([N+](=O)[O-])cc3)[nH]c2=S)cc1	aSyn UTR act -108
CCCn1ncc2c(Nc3ccc(C)c(C)c3)ncnc21	aSyn UTR act -92
O=C(COc1cc(F)ccc1[N+](=O)[O-])Nc1cccc(Br)c1	aSyn UTR act -71
O=C(Nc1nc2ccc(Cl)cc2s1)C1CC1	aSyn UTR act -150
O=C(NCCc1ccccc1)c1cnc2ccccn2c1=O	aSyn UTR act -73

Compound activity deposited in PubChem BioAssay by Broad Institute.
